In this assay the test system is gramicidin D channels in DC22:1PC lipid vesicles (bilayer-modifying potency). Description: initial Tl+ fluorescence quench rate relative to no-drug control (NormRate, gramicidin monomer-dimer shift) (ratio (fold of control)); higher = stronger bilayer-modifying effect (equilibrium shifted toward conducting dimers), active = 1.5 or more. To be noted: 10 µM; lipid concentration 50 µM; temperature: 25 °C. On the procedure:
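Stopped-flow fluorescence quench assay: ANTS-loaded DC22:1PC large unilamellar vesicles doped with gramicidin D (1:2000), 50 µM lipid, equilibrated 10 min with 10 µM drug (0.1% DMSO), mixed with Tl+ quench buffer at 25°C. Initial quench rate (Tl+ influx) was fitted with a modified stretched exponential and normalised to the no-drug control rate (NormRate); duplicates from two independent LUV preparations (triplicates for 7 drugs).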

Unmarked numbers belong to inactive results.

These results are taken from the supplement of paper PMC9948646.

Take `CCc1c(C)nc(-n2nc(C)cc2NC(=O)c2ccccc2SC)[nH]c1=O`: the “initial Tl+ fluorescence quench rate” value was 1.2.

Take `Cc1cccc(-c2nc(Nc3ccncn3)c3sccc3n2)n1`: the “initial Tl+ fluorescence quench rate” value is 1.81 (active).

On to `Clc1ccc(Cl)c(CO[C@H]2CCCC[C@@H]2n2ccnc2)c1`, for which the “initial Tl+ fluorescence quench rate” value was 1.09.

Consider `Cc1noc(C)c1C(=O)N1CCC[C@@H](c2[nH]c3c(C)cccc3c2-c2ccncc2)C1`, for which the “initial Tl+ fluorescence quench rate” value was 1.73 (active).

In the case of `c1ccc(Oc2ccc(-c3cc(N4CCOCC4)[nH]n3)cc2)cc1`, the “initial Tl+ fluorescence quench rate” value was 2.4 (active).

For the molecule `CCOc1ccccc1N[C@H](C)C(=O)Nc1cc(C(F)(F)F)ccc1N1CCOCC1`, the “initial Tl+ fluorescence quench rate” value was 1.72 (active).

For `CCc1ccc([C@@H]2C[C@H](C(F)(F)F)n3ncc(C(=O)NCc4ccc(OC)cc4)c3N2)cc1`, the “initial Tl+ fluorescence quench rate” value was 4.55 (active).

In the case of `CCCCS(=O)(=O)Nc1ccc2cnn(C)c2c1`, the “initial Tl+ fluorescence quench rate” value is 1.36.

For the molecule `Cc1ccc2[nH]c([C@H]3CCCNC3)c(-c3ccncc3)c2c1`, the “initial Tl+ fluorescence quench rate” value is 1.42.

For the molecule `O=C(NC1CCCCC1)N1CCN(Cc2ccc3c(c2)OCO3)CC1`, the “initial Tl+ fluorescence quench rate” value is 1.13.

As for `Clc1cccc([C@@H](c2ccc(CN3CCNCC3)cc2)n2ccnc2)c1`, the “initial Tl+ fluorescence quench rate” value is 1.17.

For `O=C(Nc1ccnc(-c2cccnc2)n1)c1cc(C(F)(F)F)cc(C(F)(F)F)c1`, the “initial Tl+ fluorescence quench rate” value was 1.2.

With `Cc1cc(Cl)ccc1NC(=O)CCc1ccc(S(=O)(=O)NCC(C)C)cc1`, the “initial Tl+ fluorescence quench rate” value was 1.42.

With `Cc1ccc(C(=O)Nc2ccc(S(=O)(=O)O)c3cc(S(=O)(=O)O)cc(S(=O)(=O)O)c23)cc1NC(=O)c1cccc(NC(=O)Nc2cccc(C(=O)Nc3cc(C(=O)Nc4ccc(S(=O)(=O)O)c5cc(S(=O)(=O)O)cc(S(=O)(=O)O)c45)ccc3C)c2)c1`, the “initial Tl+ fluorescence quench rate” value was 2.56 (active).

As to `O=C(Nc1ccccc1)c1ccc(-c2cc3ccncc3cc2OC2CCNCC2)s1`, the “initial Tl+ fluorescence quench rate” value was 1.8 (active).

With `O=C([C@@H](Cc1c[nH]c2ccccc12)NS(=O)(=O)c1ccc(Cl)cc1)N1CCCCC1`, the “initial Tl+ fluorescence quench rate” value was 4.26 (active).

For `Nc1nccc2ccc(-c3ccc4nccn4c3)cc12`, the “initial Tl+ fluorescence quench rate” value was 1.17.

`COc1ccc(CN2CCOc3ccc([C@@](C)(O)CN(C)C)cc3C2)cc1C`: the “initial Tl+ fluorescence quench rate” value was 1.2.

For the molecule `COc1ccc2nc(C)cc(OCC(=O)Nc3ccccc3OC)c2c1`, the “initial Tl+ fluorescence quench rate” value was 1.11.

Take `COc1ccc(-c2cnc3ccc(NCc4ccc(S(N)(=O)=O)cc4)nn23)cn1`: the “initial Tl+ fluorescence quench rate” value was 1.24.

Turning to `Cc1nnc(NCc2cccc(Cl)c2)c2ccccc12`, the “initial Tl+ fluorescence quench rate” value is 1.05.

For the molecule `FC(F)(F)c1cnc(Sc2nnc(-c3ccncc3)o2)c(Cl)c1`, the “initial Tl+ fluorescence quench rate” value is 1.23.

Regarding `Nc1ncc(Br)cc1-c1nc2cc(Cl)cnc2[nH]1`, the “initial Tl+ fluorescence quench rate” value is 1.06.

Take `O=C(Nc1nnc(-c2ccc(Cl)cc2)o1)c1cccc(C(F)(F)F)c1`: the “initial Tl+ fluorescence quench rate” value is 1.07.

For `COc1ccc(Oc2ccc([C@@H](C)N(C)c3ncc4c(N)nc(N)nc4n3)cc2)cc1`, the “initial Tl+ fluorescence quench rate” value was 3.36 (active).

On to `N#Cc1nc(-c2ccccc2F)oc1NCCc1ccccc1`, for which the “initial Tl+ fluorescence quench rate” value was 1.04.

Take `FC(F)(F)c1ccc(N(c2cccnc2)C2CCN(c3ccc(C(F)(F)F)cn3)CC2)cc1`: the “initial Tl+ fluorescence quench rate” value was 1.56 (active).

Consider `O=C(COc1cccc(F)c1)Nc1nc(-c2ccccn2)cs1`, for which the “initial Tl+ fluorescence quench rate” value was 1.16.
